Screening results deposited in PubChem BioAssay by several laboratories.
Beta cell apopt – beta cell apoptosis inhibition. INS-1E cytokine-induced death, ATP luminescence, 48 h; percent of positive-control rescue, neutral wells zero. 300,000 compounds, 0.8% hits. AID 435005. protection from apoptosis, % (concentration not given with the values);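 active means Every replicate reaches about 75%, or at least half do and their mean reaches it too, limit read from the data; inconclusive means At least half of replicates reach the limit but their mean does not; inactive means Under half of replicates reach the limit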;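 further: higher means more ATP so stronger rescue from cytokine killing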
GRIN3A LBD mod – modulators (binders) of human NR3A ligand-binding domain. 340,000 compounds, 2.5% hits. NR3A LBD differential scanning fluorimetry, Tm shift; 0% = protein alone, 100% = glycine-bound protein. Tm shift relative to glycine control, % at 25 µM;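 active means melting temperature shift of at least 10% of the positive control shift, at one fixed dose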
MPTP inh – blocks calcium-induced mitochondrial swelling; isolated mouse mitochondria, Ca2+ swelling absorbance, 30 min; inhibition, % at 10 µM; 360,000 compounds, 1.4% hits; AID 602449;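 active means inhibition of 50% or more, scaled per plate between neutral and stimulator controls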
SKKanGAS inh – blocks kanamycin growth of S. pyogenes SKKanGAS strain; BacTiter-Glo, 6 h; inhibition, % at 7.5 µM; 300,000 compounds, 1.3% hits; AID 1662;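 active means mean replicate score, as percent of positive control median, at least 50; inconclusive means mean below 50 but one replicate at or above 50; inactive means mean and every replicate below 50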;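 further: strain carries kanamycin resistance gene driven by streptokinase promoter and grows in 40 µg/ml kanamycin; loss of luminescence reflects streptokinase promoter inhibition or plain growth inhibition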
CSC inhib – cancer stem cell inhibition | cancer stem cell-like cells viability, luminescence | inhibition, % at 7.5 µM | 300,000 compounds, 1.1% hits; in the data active means inhibition above about 75%; inconclusive means no clear call, values can overlap the other calls; tested in HMLE shEcad cells
Mdm2 MdmX PPI – disrupts the human Mdm2-MdmX interaction; O15151+Q00987; SaOS-2 split-luciferase Mdm2/MdmX complementation, luminescence; inhibition, % at 8 µM; 330,000 compounds, 3% hits; AID 485346;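 active means inhibition of at least 50% at 8 µM in the primary screen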
Target sequence (O15151 whole entry, looked up): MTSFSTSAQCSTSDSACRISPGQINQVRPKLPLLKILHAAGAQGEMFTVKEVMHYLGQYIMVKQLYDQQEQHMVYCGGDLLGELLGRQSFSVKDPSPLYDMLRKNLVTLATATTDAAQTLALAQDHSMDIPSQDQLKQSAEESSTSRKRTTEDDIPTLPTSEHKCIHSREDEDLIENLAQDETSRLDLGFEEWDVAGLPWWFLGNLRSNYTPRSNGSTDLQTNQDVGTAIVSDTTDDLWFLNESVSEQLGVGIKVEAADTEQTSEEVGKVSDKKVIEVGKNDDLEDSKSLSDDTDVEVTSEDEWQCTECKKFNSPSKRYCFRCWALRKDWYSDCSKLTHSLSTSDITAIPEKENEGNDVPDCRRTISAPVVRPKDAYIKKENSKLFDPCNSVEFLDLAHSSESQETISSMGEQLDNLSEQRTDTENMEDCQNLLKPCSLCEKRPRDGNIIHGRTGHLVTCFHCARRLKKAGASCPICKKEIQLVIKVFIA
Target sequence (Q00987 whole entry, looked up): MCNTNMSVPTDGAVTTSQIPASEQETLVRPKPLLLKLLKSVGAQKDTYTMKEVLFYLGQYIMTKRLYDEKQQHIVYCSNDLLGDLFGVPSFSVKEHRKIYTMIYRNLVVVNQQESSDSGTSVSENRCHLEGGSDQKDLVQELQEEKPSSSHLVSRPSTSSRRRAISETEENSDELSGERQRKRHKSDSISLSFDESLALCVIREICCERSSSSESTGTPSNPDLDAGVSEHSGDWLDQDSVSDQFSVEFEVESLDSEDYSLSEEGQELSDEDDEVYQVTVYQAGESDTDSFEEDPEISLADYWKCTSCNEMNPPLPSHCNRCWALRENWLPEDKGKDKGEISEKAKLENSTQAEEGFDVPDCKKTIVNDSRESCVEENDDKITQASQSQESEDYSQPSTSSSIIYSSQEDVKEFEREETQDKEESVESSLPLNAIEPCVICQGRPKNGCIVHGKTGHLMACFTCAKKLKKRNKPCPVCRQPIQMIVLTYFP
Large screens that a line does not name were inactive. Most compounds without a hit are left out; they make up all but 6.9% or so of the library.

CSc1nc2ccc(NS(=O)(=O)c3c(Cl)cccc3Cl)cc2s1	none
CCOC(=O)c1c(NC(=S)Nc2ccccc2)sc2c1CC(C)(C)SC2	GRIN3A LBD mod 13
COc1ccc(NC(=O)COC(=O)CCCc2c[nH]c3ccccc23)cc1	GRIN3A LBD mod 21 (no result: Beta cell apopt)
COc1ccc(OCC(=O)NC(=S)Nc2ccc(S(=O)(=O)Nc3cc(C)on3)cc2)cc1	none
OCc1ccnc2oc3ccccc3c12	none
Cc1cc(Nc2ccccc2)nn1C(=O)c1ccc([N+](=O)[O-])cc1	GRIN3A LBD mod 40
COc1ccc(OC)c(C(=O)NC2CC(C)(C)Cc3c2cnn3-c2ccccc2)c1 (configuration not stated)	none (no result: Beta cell apopt, CSC inhib)
Cc1nn(-c2nc3ccccc3[nH]2)c(=O)c2ccccc12	Beta cell apopt 86, SKKanGAS inh inconclusive, CSC inhib 97 (no result: Mdm2 MdmX PPI)
NS(=O)(=O)c1ccc(N/N=C/c2ccccc2C(=O)O)c([N+](=O)[O-])c1	none
Cc1ccccc1C(=O)NCC(C)NC(=O)c1ccccc1C (configuration not stated)	none
O=C(c1ccc(-c2ccc(Cl)cc2)o1)N1CCN(c2ccc([N+](=O)[O-])cc2Cl)CC1	Beta cell apopt 113
COc1ccc(CNCC(O)COc2ccc(C(C)(C)c3ccccc3)cc2)cc1 (configuration not stated)	CSC inhib 109
COC(=O)c1ccc(C)c(NC(=O)CCSc2ccc(Cl)cc2)c1	GRIN3A LBD mod 31
Cc1cccc(NC(=S)N/N=C/c2ccc(Cl)c([N+](=O)[O-])c2)c1	none
COc1ccc(NC(=O)N2CCCC2C(=O)NCCc2ccccc2)cc1 (configuration not stated)	none
Cc1ccsc1/C=N/NC(=O)c1nnn(-c2nonc2N)c1CSc1ccccc1	GRIN3A LBD mod 36
Cc1nc(-c2ccc(F)cc2)c(CC(=O)N(C)CC(=O)Nc2cccc(F)c2)s1	none (no result: Beta cell apopt, GRIN3A LBD mod, SKKanGAS inh, CSC inhib, Mdm2 MdmX PPI)
COc1ccc(C(=O)NC(=S)NNC(=O)c2ccc(NC(C)=O)cc2)cc1Br	SKKanGAS inh 70.2
Nc1nonc1-n1nnc(C(=O)N/N=C/c2ccoc2)c1CSc1ccccc1	GRIN3A LBD mod 16
O=C(Nc1ccc(Br)cc1)c1cccn1-c1ncc(C(F)(F)F)cc1Cl	GRIN3A LBD mod 13
COc1ccc(CC2(C)OC(c3ccncc3)=NN2C(C)=O)cc1 (configuration not stated)	none
COc1ccc(/C=C2\Cc3ccccc3C2=O)cc1OC	GRIN3A LBD mod 13 (no result: Mdm2 MdmX PPI)
CCN1CCN(CC2COc3ccccc3O2)CC1 (configuration not stated)	none
Cc1ccc(NC(=O)C(C)Sc2nc(-c3ccccc3)cc(=O)[nH]2)cc1 (configuration not stated)	none
Cc1c(C(=O)Nc2ccc(-c3nnc4n3CCCCC4)cc2)oc2c1ccc1ccccc12	CSC inhib 117
COCCN=C1Sc2nc3cc4c(cc3cc2CN1CC1CCCO1)OCO4 (configuration not stated)	none (no result: SKKanGAS inh)
COc1cccc(NS(=O)(=O)c2ccc3[nH]cc(C(=O)NCCC(C)C)c(=O)c3c2)c1	GRIN3A LBD mod 18
O=C(O)c1ccccc1NS(=O)(=O)c1ccc(NN=Cc2ccc(F)cc2)c([N+](=O)[O-])c1	GRIN3A LBD mod 12 (no result: SKKanGAS inh)
COc1ccc(S(=O)(=O)N2CCN(Cc3ccco3)CC2)cc1	none
CC1CCc2c(sc(NC(=O)COC(=O)c3ccc(NC(=O)CC#N)cc3)c2C#N)C1 (configuration not stated)	GRIN3A LBD mod 26
O/N=C/c1ccc2cccc(O)c2n1	none
COc1ccccc1CNC(=O)c1ccc2c(=O)n(CCCN3CCCC3=O)c(=S)[nH]c2c1	none
O=[N+]([O-])/C=C1\C=CC=CN1Cc1ccc(Cl)cc1	none
O=C(OCc1ccccc1)c1ccccc1	none
COc1cc(N/N=C/c2ccccc2O)ncn1	Beta cell apopt 88
C=CCNCCCOc1ccc(Cl)cc1C(C)(C)C	CSC inhib 104.4
O=C(NN=Cc1ccc(O)c(O)c1)c1ccccc1	none (no result: Beta cell apopt, GRIN3A LBD mod, SKKanGAS inh, CSC inhib, Mdm2 MdmX PPI)
O=C(c1cc(-c2ccncc2)nc2ccc(Br)cc12)N1CCN(c2ccccn2)CC1	none
O=C(Nc1ccc(NC(=S)NC(=O)c2ccccc2Cl)cc1)c1cccc(Cl)c1	GRIN3A LBD mod 18, CSC inhib 79
O=C(Nc1ccc(N2CCN(C(=O)c3ccc(Cl)cc3)CC2)cc1)c1cccnc1	Beta cell apopt 104
Cc1ccc(NC(=O)c2ccc3snnc3c2)cc1	none (no result: CSC inhib)
CCCCOC(=O)c1nc(Cl)c(Cl)c(N)c1Cl	GRIN3A LBD mod 13
O=c1[nH]c(SCc2ccccc2F)nc2ccccc12	none
O=C(Nc1ccc(NC(=S)NC(=O)c2ccccc2F)cc1)c1cccs1	GRIN3A LBD mod 20
O=C1ON=C(c2ccccc2)/C1=C/c1ccc(OS(=O)(=O)c2ccccc2)cc1	none (no result: SKKanGAS inh, Mdm2 MdmX PPI)
FC(F)(F)c1cnc(-c2cnc(-c3ccncc3)nc2)c(Cl)c1	none (no result: CSC inhib)
O=C(Nc1cccc(-c2nc3ccccc3[nH]2)c1)c1ccco1	none
O=C(CSc1ccccn1)N/N=C/c1cc([N+](=O)[O-])ccc1O	SKKanGAS inh 115
CCN(CC)S(=O)(=O)c1ccc(C(=O)NCCOC(=O)c2ccc(F)cc2F)cc1	GRIN3A LBD mod 19 (no result: Beta cell apopt)
CC(=O)c1ccc(N2CCN(CC(=O)N(C3CC3)C3CCS(=O)(=O)C3)CC2)c(F)c1 (configuration not stated)	none (no result: SKKanGAS inh, CSC inhib)
O=[N+]([O-])c1cc(S(=O)(=O)N2CCCCCC2)ccc1F	CSC inhib 102 (no result: SKKanGAS inh, Mdm2 MdmX PPI)
Cc1cccc(-c2nc(Nc3cccc(O)c3)c3ccccc3n2)c1	GRIN3A LBD mod 32, CSC inhib 81
COC(=O)C[C@H]1c2cc(C(F)(F)F)ccc2S(=O)(=O)N1Cc1ccc(OC)cc1	none
CCn1c(SCC(=O)NC2CCCCC2)nnc1-c1cccnc1	none
O=C(O)c1ccccc1C(=O)Nc1ccc(Nc2ccc([N+](=O)[O-])cc2[N+](=O)[O-])cc1	GRIN3A LBD mod 10
O=C1c2ccccc2CCC12N=NCC2c1ccc(Br)cc1 (configuration not stated)	GRIN3A LBD mod 11, SKKanGAS inh inconclusive
Cc1ccccc1C(=O)NC1CCN(CC(=O)N2CCCCC2C)CC1 (configuration not stated)	none
Nc1nc(SCC(=O)Nc2ccc([N+](=O)[O-])cc2)[nH]c(=O)c1NC(=O)c1ccc(Br)cc1	GRIN3A LBD mod 31
Cc1nc(N/C(N)=N/S(=O)(=O)c2ccc([N+](=O)[O-])cc2)nc2ccccc12	none
CCOc1ccc(S(=O)(=O)N2CCC(C(=O)OC(C)C(=O)N(C)C3CCCCC3)CC2)cc1 (configuration not stated)	none
O=C(O)C(Cc1ccccc1)N1C(=O)c2ccccc2C1=O (configuration not stated)	none
O=[N+]([O-])c1cccc(S(=O)(=O)Nc2ccc(-c3ccc(N4CCOCC4)nn3)cc2)c1	none
COc1ccc(C)cc1N(C(=O)c1ccco1)C(C(=O)NC1CCCC1)c1ccc(N2CCOCC2)cc1 (configuration not stated)	none
O=C(CSc1ccc2ccccc2n1)N/N=C/c1ccc(O)cc1	none
O=C1ON=C(c2ccccc2)/C1=C/c1ccc(O)c(O)c1	GRIN3A LBD mod 16
